For this test, the target named is AMP-activated protein kinase, AMPK (Homo sapiens) (UniProt P54646+O43741+P54619+Q9UGJ0+Q9Y478+Q13131+Q9UGI9). In words: AMP-dependent Kinase enzyme assay. An in vitro enzyme assay that detects ADP turnover that is directly proportional to AMPK activity. This uses naive AMPK that is activated during the assay with MK-8722. Also noted: scale not given: direction of the effect not stated beside the values. Format: functional. The conditions noted are these: 30 µM.
For the compound `Cc1cc(CNC(=O)c2cc(NC(=O)C(C)C)ccc2Cl)no1`, the Percent Effect came to 4.16%.
As for `CCn1cc(S(=O)(=O)Nc2ccc3[nH]c(C4CCC4)nc3c2)cn1`, the Percent Effect was 2.5%.
On to `Cn1ncnc1NCc1ccc(Cl)cc1`, for which the Percent Effect worked out at 7.15%.
With `Cn1cc(CC(=O)N2CCCC(c3ccn[nH]3)C2)cn1` (stereo not given), the Percent Effect was -1.05%.
Then `COc1cc(CNC(=O)COC2CCCCC2)ccc1O`, with -0.805%.
Consider `CCC(NC(=O)C(C)C)c1ccccc1C` (stereo not given), for which the Percent Effect was found to be 8.49%.
Then `O=C(NCC[S+]([O-])c1ccccc1)c1ccc2[nH]c(=O)[nH]c2c1` (stereo not given), with 6.24%; and `Clc1ccccc1CCn1ccnc1-c1cn(C2CCNCC2)nn1`, with -7.28%.
Consider `CC(C)(C)c1nc(CN2CCCC2c2nnc3ccccn23)no1` (stereo not given), for which the Percent Effect came to 6.67%.
For `CCS(=O)(=O)NCC(=O)N(C1CC1)C1Cc2ccccc2C1`, the Percent Effect is -4.92%.
With `Cc1cc(CN(C)C(C(=O)O)c2ccc(C(C)(C)C)cc2)on1` (stereo not given), the Percent Effect stood at 8.61%.
The same measure for `O=S1(=O)NC(C2CCCN(S(=O)(=O)N3CCCC3)C2)=Nc2ccccc21` (stereo not given): 13.9%; for `CC(=O)Nn1ccc2c(nnc3c(-c4ccc(F)cc4)cnn32)c1=O`: 10.3%; for `C[C@@H]1CN(C(=O)Cn2ccc3ncccc3c2=O)C[C@H](C)O1`: -2.09%.
The same measure for `Cc1ccc(CNC(=O)c2ccc(=O)n(C)n2)c(OCC2CC2)c1`: 14.4%; for `O=C(CNc1ccc(OC2CCOC2)cc1)NCc1ccco1` (stereo not given): 7.98%; for `Cc1cccc(CN2CCOCC2c2[nH]ncc2C)n1` (stereo not given): 16.3%.
Consider `O=C(NCC1CCOC1)c1cc(-c2ccccc2Cl)[nH]n1` (stereo not given), for which the Percent Effect was 2.35%.
Consider `CN(C)c1nc2sc(C(=O)N3CCNC(=O)CC3)cc2s1`, for which the Percent Effect turned out to be 0.0719%.
As for `CN(C)C(=O)CN1CCCC(c2nccnc2-c2cccc(Cl)c2)C1` (stereo not given), the Percent Effect was 19.9%.
The same measure for `Cc1ccc(CN(C(=O)NCC2CCCO2)C2CC2)o1` (stereo not given): -2.62%.
On to `CCOCC(C)(C)NC(=O)Nc1cc(F)ccc1OC`, for which the Percent Effect came out at 1.04%.
`Cc1nccn1CC1CCCN(C(=O)Cc2ccsc2)C1` (stereo not given): the Percent Effect came out at 0.964%.
For the compound `CN1C[C@@H]2CC[C@H](C1)N(Cc1ccccc1OCCN1CCOCC1)C2`, the Percent Effect was -106%.
For the compound `CC(C)Cc1cc(C(=O)N2CCC(Cc3cnn(C)c3)C2)cc(O)n1` (stereo not given), the Percent Effect is -2.83%.
Take `CCCNC(=O)c1[nH]nc(C2CC2)c1Br`: the Percent Effect is 2.02%.
Consider `Cc1ccc(-c2nc(C(=O)N(C)CC(=O)N3CCCC3)cs2)c(C)c1`, for which the Percent Effect is 1.55%.
Regarding `O=C(c1cccnc1)N1CCC(Oc2cccc(C(F)(F)F)c2)CC1`, the Percent Effect was -1.51%.
Regarding `Cn1nccc1CN1CCOC(c2cccc(Nc3ccccn3)n2)C1` (stereo not given), the Percent Effect is 5.54%.
For `CCCOc1ccc(Cl)cc1CNc1ncnc2oc(C)nc12`, the Percent Effect turned out to be 0.0102%.
On to `CC1(C)COCCN1C(=O)Cc1cc(Cl)c2c(c1)OCCO2`, for which the Percent Effect came out at 10.7%.
Take `CCc1nsc(N2CCCN(CC(=O)N(C)C3CC3)CC2)n1`: the Percent Effect amounted to 7.28%.
With `CCCC(=O)NC1CCCN(Cc2cccs2)C1` (stereo not given), the Percent Effect is 5.79%.
In the case of `N#CC1COCCN1C(=O)c1ccc2[nH]cnc2c1` (stereo not given), the Percent Effect was -8.21%.
`Cc1sc2ncnc(N3CCCC3Cn3cccn3)c2c1C` (stereo not given): the Percent Effect is 3.42%.
In the case of `CCN(Cc1ccncc1)C1CCN(c2ccccc2)C1=O` (stereo not given), the Percent Effect was -7.01%.
Then `CCN1CCCC(NC(=O)c2ccc(C)[nH]c2=O)C1` (stereo not given), with -5.78%.
`Cc1cc(C(=O)N2CCNC(=O)CC2)c(C)n1CC(F)(F)F`: the Percent Effect is -2.89%.
For `Cc1c(NC(=O)CN2CCN(C3CCCC3)C(=O)C2)cnn1C`, the Percent Effect stood at 2.4%.
As for `c1ccc(CCCn2ccnc2-c2cn(C3CCNCC3)nn2)nc1`, the Percent Effect is -13.8%.
